From PMC12864922, “TDP-43 directly inhibits mRNA accumulation in neurites through modulation of mRNA stability”
Whole data set: some 9,900 sequences, median “r (bound/input frequency ratio)” near 0.7, cut for the highest 2% near 6.5. Only a selection was taken, and the highest values are over-represented in it overall.

B1: ENSMUSG00000061578.1485|Ksr2 (ssRNA)
RNA: GGGAGUUCUACAGUCCGACGAUCGCUUCGAUAUCCGCAUGCUAUGCAUAGGCAAGUAGAUGAAUGAAUAUGUGGGUAGAAGGGUGAGUGGGUGGAUGAAUGGAUGGAUAGGUUGGUAGGUUAAUGUAUUCGUGGAUGGGUGAAUGGAUGGAUGGAUAGAUAGAUGGGAAGGUGGAUGGACAGAUGGAUGGAUGGAUAGAUAGAUGGACAGGUGGUUGGUGGAUAAAUGAGUGAAUGAUUAUGUUGAUAGAUAUGUGGGUAGGCUGAAUGGGUGAAUGGAUAGAUCGAUGACUGGAUGGAGGGUCUCUUGCGGUCGCACUAGUGUGGAAUUCUCGGGUGUCAAGG
B2: ENSMUSG00000061578.1482|Ksr2 (ssRNA)
RNA: GGGAGUUCUACAGUCCGACGAUCGCUUCGAUAUCCGCAUGCUAGAUGGGUAGGUGGGUGGAUGCAUAGGCAAGUAGAUGAAUGAAUAUGUGGGUAGAAGGGUGAGUGGGUGGAUGAAUGGAUGGAUAGGUUGGUAGGUUAAUGUAUUCGUGGAUGGGUGAAUGGAUGGAUGGAUAGAUAGAUGGGAAGGUGGAUGGACAGAUGGAUGGAUGGAUAGAUAGAUGGACAGGUGGUUGGUGGAUAAAUGAGUGAAUGAUUAUGUUGAUAGAUAUGUGGGUAGGCUGAAUGGGUGAAUGGAUAGAUCCUCUUGCGGUCGCACUAGUGUGGAAUUCUCGGGUGUCAAGG
B3: ENSMUSG00000061578.1484|Ksr2 (ssRNA)
RNA: GGGAGUUCUACAGUCCGACGAUCGCUUCGAUAUCCGCAUGCUAGGUGGAUGCAUAGGCAAGUAGAUGAAUGAAUAUGUGGGUAGAAGGGUGAGUGGGUGGAUGAAUGGAUGGAUAGGUUGGUAGGUUAAUGUAUUCGUGGAUGGGUGAAUGGAUGGAUGGAUAGAUAGAUGGGAAGGUGGAUGGACAGAUGGAUGGAUGGAUAGAUAGAUGGACAGGUGGUUGGUGGAUAAAUGAGUGAAUGAUUAUGUUGAUAGAUAUGUGGGUAGGCUGAAUGGGUGAAUGGAUAGAUCGAUGACUGGAUGCUCUUGCGGUCGCACUAGUGUGGAAUUCUCGGGUGUCAAGG
B4: ENSMUSG00000061578.1479|Ksr2 (ssRNA)
RNA: GGGAGUUCUACAGUCCGACGAUCGCUUCGAUAUCCGCAUGCUAUGAAUGAAUGGAUGAAUGGAUGGGUAGGUGGGUGGAUGCAUAGGCAAGUAGAUGAAUGAAUAUGUGGGUAGAAGGGUGAGUGGGUGGAUGAAUGGAUGGAUAGGUUGGUAGGUUAAUGUAUUCGUGGAUGGGUGAAUGGAUGGAUGGAUAGAUAGAUGGGAAGGUGGAUGGACAGAUGGAUGGAUGGAUAGAUAGAUGGACAGGUGGUUGGUGGAUAAAUGAGUGAAUGAUUAUGUUGAUAGAUAUGUGGGUAGGCUGAACUCUUGCGGUCGCACUAGUGUGGAAUUCUCGGGUGUCAAGG
B5: ENSMUSG00000061578.1483|Ksr2 (ssRNA)
RNA: GGGAGUUCUACAGUCCGACGAUCGCUUCGAUAUCCGCAUGCUAUAGGUGGGUGGAUGCAUAGGCAAGUAGAUGAAUGAAUAUGUGGGUAGAAGGGUGAGUGGGUGGAUGAAUGGAUGGAUAGGUUGGUAGGUUAAUGUAUUCGUGGAUGGGUGAAUGGAUGGAUGGAUAGAUAGAUGGGAAGGUGGAUGGACAGAUGGAUGGAUGGAUAGAUAGAUGGACAGGUGGUUGGUGGAUAAAUGAGUGAAUGAUUAUGUUGAUAGAUAUGUGGGUAGGCUGAAUGGGUGAAUGGAUAGAUCGAUGACCUCUUGCGGUCGCACUAGUGUGGAAUUCUCGGGUGUCAAGG
B6: ENSMUSG00000061578.1486|Ksr2 (ssRNA)
RNA: GGGAGUUCUACAGUCCGACGAUCGCUUCGAUAUCCGCAUGCUAGGCAAGUAGAUGAAUGAAUAUGUGGGUAGAAGGGUGAGUGGGUGGAUGAAUGGAUGGAUAGGUUGGUAGGUUAAUGUAUUCGUGGAUGGGUGAAUGGAUGGAUGGAUAGAUAGAUGGGAAGGUGGAUGGACAGAUGGAUGGAUGGAUAGAUAGAUGGACAGGUGGUUGGUGGAUAAAUGAGUGAAUGAUUAUGUUGAUAGAUAUGUGGGUAGGCUGAAUGGGUGAAUGGAUAGAUCGAUGACUGGAUGGAGGGUGGGUGACUCUUGCGGUCGCACUAGUGUGGAAUUCUCGGGUGUCAAGG
B7: ENSMUSG00000061578.1480|Ksr2 (ssRNA)
RNA: GGGAGUUCUACAGUCCGACGAUCGCUUCGAUAUCCGCAUGCUAAAUGGAUGAAUGGAUGGGUAGGUGGGUGGAUGCAUAGGCAAGUAGAUGAAUGAAUAUGUGGGUAGAAGGGUGAGUGGGUGGAUGAAUGGAUGGAUAGGUUGGUAGGUUAAUGUAUUCGUGGAUGGGUGAAUGGAUGGAUGGAUAGAUAGAUGGGAAGGUGGAUGGACAGAUGGAUGGAUGGAUAGAUAGAUGGACAGGUGGUUGGUGGAUAAAUGAGUGAAUGAUUAUGUUGAUAGAUAUGUGGGUAGGCUGAAUGGGUGCUCUUGCGGUCGCACUAGUGUGGAAUUCUCGGGUGUCAAGG
B8: ENSMUSG00000061578.1478|Ksr2 (ssRNA)
RNA: GGGAGUUCUACAGUCCGACGAUCGCUUCGAUAUCCGCAUGCUAGAUUUGUGAAUGAAUGGAUGAAUGGAUGGGUAGGUGGGUGGAUGCAUAGGCAAGUAGAUGAAUGAAUAUGUGGGUAGAAGGGUGAGUGGGUGGAUGAAUGGAUGGAUAGGUUGGUAGGUUAAUGUAUUCGUGGAUGGGUGAAUGGAUGGAUGGAUAGAUAGAUGGGAAGGUGGAUGGACAGAUGGAUGGAUGGAUAGAUAGAUGGACAGGUGGUUGGUGGAUAAAUGAGUGAAUGAUUAUGUUGAUAGAUAUGUGGGUAGCUCUUGCGGUCGCACUAGUGUGGAAUUCUCGGGUGUCAAGG
B9: ENSMUSG00000061578.1481|Ksr2 (ssRNA)
RNA: GGGAGUUCUACAGUCCGACGAUCGCUUCGAUAUCCGCAUGCUAUGAAUGGAUGGGUAGGUGGGUGGAUGCAUAGGCAAGUAGAUGAAUGAAUAUGUGGGUAGAAGGGUGAGUGGGUGGAUGAAUGGAUGGAUAGGUUGGUAGGUUAAUGUAUUCGUGGAUGGGUGAAUGGAUGGAUGGAUAGAUAGAUGGGAAGGUGGAUGGACAGAUGGAUGGAUGGAUAGAUAGAUGGACAGGUGGUUGGUGGAUAAAUGAGUGAAUGAUUAUGUUGAUAGAUAUGUGGGUAGGCUGAAUGGGUGAAUGGACUCUUGCGGUCGCACUAGUGUGGAAUUCUCGGGUGUCAAGG
B10: ENSMUSG00000028439.39|Fam219a|34:40 (ssRNA)
RNA: GGGAGUUCUACAGUCCGACGAUCGCUUCGAUAUCCGCAUGCUACAUUGCUUCCUCCUAUGGUAGGACGUGUACCUCACACACAUCAAGGAGCCGGAGAAACCAAAACCGGGUCUGUCUCCAGCCCCGGGGCUGAGGAGGGGUGGGCACUGUUUGUUCGGUUACUUGGGGGGAACCACACCCAAGCACCCUGCCACCUCUCCUAUAGCUGCAGUCAGGGGGGCAGCACUGAAGGCCAGGAGGCCAAAUGUAAGCGUUGGGUGAAGGGAUCACAGGGCCGGAAGGUUGGCCCCAGCCAGUGAAGCCUCUUGCGGUCGCACUAGUGUGGAAUUCUCGGGUGUCAAGG
B11: ENSMUSG00000043670.69|Diras1|133:138 (ssRNA)
RNA: GGGAGUUCUACAGUCCGACGAUCGCUUCGAUAUCCGCAUGCUACCAUUCUAUCUGCACCCCACAACCACACACUGGAGGUUUGAUCCCUGUGGAUCUGAAAACAGGGACCUGGCUAAGGAACUGCUCAUCCCAGUCAGGCCCAGAGAGGUUACCUUGCCUCUCCAUCUCUGUCCCACACACCCCAGCCAUGCCCACUGUCCCUGUCCCUCACAUUCUAUCACUGUGACCUCUGGGGAGUGCCCAUUGACCUCAUCUUCCUUCACUAAUAUCUUAUUUCUUUCACCUGAUCCUGUCCUUUCCCCCUCUUGCGGUCGCACUAGUGUGGAAUUCUCGGGUGUCAAGG
B12: ENSMUSG00000028439.112|Fam219a (ssRNA)
RNA: GGGAGUUCUACAGUCCGACGAUCGCUUCGAUAUCCGCAUGCUACAAAGGGAUACUGUCUCUCCAUUAGAUAACUCCUUCCACUGUCUCCCUCCCCCGCUUUCUUACUUUCUGAGGGUUGGGAAGGUAAGAUGGGCCUUAGAGAGAAGCCAGGUUUGGGGAUGGUAUGACCUGUUCUCACCGGUCUCUAACCAGUGCAUCUGUCUCUCUGCCUCAUCCCCACACCGCCCUGCCACCCCCAGUCUUCUGUCUAUUGGUUCCAGGCUGGAAGCAAGAGAUAAGGCUGGCCUCCUGUGCCCCAUUGCCUCUUGCGGUCGCACUAGUGUGGAAUUCUCGGGUGUCAAGG
B13: ENSMUSG00000032194.3|Kank2 (ssRNA)
RNA: GGGAGUUCUACAGUCCGACGAUCGCUUCGAUAUCCGCAUGCUAUCAGACUACGAGAGUCCGGCUUCGUCUUCAGCCGAGGAGUGAAUACAGGGAGGAGCCAGUGAGUCCCCCAGGACCCACCAGCCACAAGCCACGCAUCAAACCGUCCCUCCUCCAUCCCUCUGUCCCAUUCUGCCUCGGCAUUCCUCAGCCCCUGAACUUCCCUGAGGGAGCCCUGACAUCUACCAGGCUCAAGCUCCUGGAAGCCUUUCCCAGCACCCUGGGUUCAAAGCCAGAAAGCCAAGCUACAUUCUCCUCCCAGUCUCUUGCGGUCGCACUAGUGUGGAAUUCUCGGGUGUCAAGG

Each binder was assayed against TDP-43 (Homo sapiens, UniProt Q13148 1-414) (assay: RNA Bind-n-Seq with designed 260-mer pool; 25 mM Tris-HCl, 150 mM KCl, 3 mM MgCl2, BSA (printed 500 mg/mL), 20 units/mL SUPERase IN; pH not stated; 500 nM RNA pool, 1 h, 4 C; TDP-43 5, 50, 500 nM; high values mean tight binding). Conditions: protein: recombinant; tags: SBP (GST cleaved off with PreScission; pGEX-GST-SBP).
TDP-43, sequence (Q13148 whole entry): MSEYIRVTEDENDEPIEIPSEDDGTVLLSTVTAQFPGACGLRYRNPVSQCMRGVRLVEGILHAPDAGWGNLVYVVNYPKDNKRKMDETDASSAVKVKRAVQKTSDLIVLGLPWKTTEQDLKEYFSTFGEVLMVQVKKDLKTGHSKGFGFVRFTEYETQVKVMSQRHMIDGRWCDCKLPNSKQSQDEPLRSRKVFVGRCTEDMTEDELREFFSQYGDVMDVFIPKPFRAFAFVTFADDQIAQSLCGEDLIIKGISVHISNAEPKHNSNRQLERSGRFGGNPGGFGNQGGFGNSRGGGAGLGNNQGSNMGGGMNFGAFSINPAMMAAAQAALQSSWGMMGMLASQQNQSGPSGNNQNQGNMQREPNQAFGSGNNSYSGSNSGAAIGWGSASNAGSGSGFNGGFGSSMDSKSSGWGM
Method in brief: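 Binding (R) is the ratio of each oligo's mapped-read-normalized abundance in the bound fraction to its abundance in the input. To obtain it, SBP-tagged recombinant TDP-43 (5, 50 or 500 nM) on streptavidin beads was incubated with 500 nM of an in vitro-transcribed 260-nt 3′ UTR oligo pool for 1 h at 4 °C in 25 mM Tris-HCl, 150 mM KCl, 3 mM MgCl2, BSA and SUPERase IN. The RNA retained after washing was released with biotin, then reverse transcribed, amplified by PCR and sequenced.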

Point of comparison: B10, binding signal 1.29 R (bound/input frequency ratio). Against it:
- B1 — higher, 5.62 R (bound/input frequency ratio)
- B2 — higher, 7 R (bound/input frequency ratio)
- B3 — higher, 6.89 R (bound/input frequency ratio)
- B4 — higher, 5.48 R (bound/input frequency ratio)
- B5 — higher, 4.53 R (bound/input frequency ratio)
- B6 — higher, 5.39 R (bound/input frequency ratio)
- B7 — higher, 7.65 R (bound/input frequency ratio)
- B8 — higher, 4.77 R (bound/input frequency ratio)
- B9 — higher, 5.98 R (bound/input frequency ratio)
- B11 — higher, 2.03 R (bound/input frequency ratio)
- B12 — lower, 0.71 R (bound/input frequency ratio)
- B13 — higher, 1.4 R (bound/input frequency ratio)
